Source: PubChem
VACV E9 pol inh: vaccinia E9 polymerase processive synthesis inhibitors, primary screen, biochemical, absorbance; in vitro processive DNA synthesis, absorbance read-out; active compounds read low; actives 0.94% (n = 46,000); Vaccinia virus DNA polymerase (E9) processive complex; normalized absorbance, % (concentration not given with the values); in the data active = normalized absorbance mostly below about 85%, no sharp cut-off; inactive = mostly above about 86%
Numbers stand for hits; . = inactive. Shown is part of a subset that was picked to be rich in hits.

SMILES	VACV E9 pol inh
CCn1c2ccccc2c2cc(/C=N/n3cnnc3)ccc21	61
CCn1c2ccccc2c2nc3ccccc3nc21	90
COc1ccc(OC)c(NC(=O)CSc2nc3nc(C)c(Cc4ccccc4)c(C)n3n2)c1	.
CCS(=O)(=O)N1CCN=C1SCc1ccccc1C	78
CN(C)CC(O)Cn1c2ccccc2c2ccccc21 (configuration not stated)	.
Cc1cc(Cl)ccc1NS(=O)(=O)c1ccc2c(c1)[C@H]1C=CC[C@H]1[C@@H](c1ccccc1)N2	.
c1ccc(-c2cc3c(N4CCc5ccccc54)ncnc3s2)cc1	.
COc1cc(/C=C/C(=O)NCCn2ccc3ccccc32)cc(OC)c1OC	.
CC(C)Sc1nc2ccccc2c(=O)n1-c1ccc(F)cc1F	.
O=C(O)c1ccccc1NCCO	.
Clc1ccc2oc(-c3ccccc3)cc(=NCc3cccnc3)c2c1	66
CC1CCCN(C(=O)C2CCN(CC3CCCCC3)CC2)C1 (configuration not stated)	.
Cc1nnc(Sc2cc(C(=O)NCc3ccccn3)c3ccccc3n2)s1	.
N#CCSc1nnc(-c2ncc(C(F)(F)F)cc2Cl)n1-c1ccc(Cl)cc1	.
O/N=C/c1cccn1-c1ncc(C(F)(F)F)cc1Cl	.
Cc1ccc2c(c1)C1C=CCC1C(c1ccc(N=Cc3ccccc3)cc1)N2 (configuration not stated)	.
CC(=O)Oc1ccc(-c2ccc(C(=O)Nc3ccccn3)cc2)cc1	.
Cc1cc(Nc2ccccc2)n(C(C)(C)C)n1	.
O=S(=O)(/N=C(\Nc1cccc2ccccc12)c1ccccc1)c1ccccc1	.
COc1ccccc1C1CCN(C(=O)CSCc2cccc3ccccc23)CC1	.
Cc1csc2sc(COC(=O)Nc3ccccc3)c(C)c12	.
COc1cc2c(cc1OC)C(COc1ccccc1OC)N(C(=O)/C=C/c1ccccc1)CC2 (configuration not stated)	.
COc1ccc2c(c1)C=C(C(=O)Nc1ccccc1)CO2	.
COc1cc2cc(C)nc(C)c2cc1OC	68
CCOc1ccc2c(c1)C1C=CCC1C(c1ccc(C(=O)OC)cc1)N2 (configuration not stated)	.
SMILES	VACV E9 pol inh
CC(C)CCNC(=O)C1CCC(Cn2c(=O)[nH]c3ccccc3c2=O)CC1 (configuration not stated)	.
Clc1ccc(C=NCc2ccc(-c3cccs3)s2)cc1	.
COC(=O)c1cc2oc(C)cc2n1CC(=O)c1ccccc1	.
CCOC(=O)N1CCN(C(=O)c2ccc3c(c2)sc2nc(-c4ccc(OC)cc4)cn23)CC1	.
Cc1cc(O)cc2oc(C(F)(F)F)c(-c3cnn(-c4ccccc4)c3)c(=O)c12	.
OC(CSc1nc2ccccc2s1)C(F)(F)F (configuration not stated)	.
OCC(O)Cn1c2ccc(Br)cc2c2cc(Br)ccc21 (configuration not stated)	65
N=C1S/C(=C/c2ccco2)C(=O)N1c1nccs1	52
Cc1cc(NCc2ccco2)c2ccccc2n1	.
CCS(=O)(=O)N1CCN=C1SCc1cccc2ccccc12	29
O=C(CCCC(=O)c1ccccc1)Nc1ncn[nH]1	73
COc1ccccc1CNC(=O)c1sc2nc[nH]c(=O)c2c1C	.
O=C(NC1=NCCS1)c1cc2c(s1)CCC2	.
Clc1ccc2oc(-c3cccnc3)nc2c1	.
O=C(Cc1ccccc1)N1CCN=C1SCc1ccccc1	.
CCn1c2ccccc2c2cc(C=Nc3ccc(C)cc3O)ccc21	.
CC(=O)Nc1ccc(NC(=O)CCC(=O)c2ccccc2)cc1	.
CCC1CCCCN1CCCNC(=O)c1cc2c(s1)CSC2 (configuration not stated)	.
Cc1cc(/C=C/C(=O)O)c(C)n1-n1cnnc1	.
COc1cc(/C=C2\SC(=S)N(C(C(=O)O)C(C)C)C2=O)cc(OC)c1O (configuration not stated)	.
Cc1c(Sc2ccc(Cl)cc2)cnn1C(=O)Nc1cccc(C(F)(F)F)c1	71
CC(C)CCNC(=O)c1ccc2c(=O)n3c(nc2c1)CCCCC3	.
Cc1ccc(NS(=O)(=O)c2c(C(C)C)cc(C(C)C)cc2C(C)C)cc1	.
Cc1ccccc1Cn1c2ccccc2c2cnn(CC(=O)N3CCCC3)c(=O)c21	.
COc1cc2c(cc1OC)C(c1ccccc1)CC(=O)N2 (configuration not stated)	.
SMILES	VACV E9 pol inh
CCN(CC)Cn1nc2c3c(cccc3c1=O)-c1ccccc1-2	57
CCN1CCCC1CNC(=O)c1nnc(Cc2cccc(F)c2)o1 (configuration not stated)	.
CNC(=O)CN1C(=O)/C(=C/c2ccccc2C)Sc2ccccc21	.
CN(C)CC#CC1(O)CCCCC1	.
C=C(C)CSc1nnc(SCc2cccc3ccccc23)s1	.
O=C(CSc1nc2ccccc2c2nc3ccccc3n12)c1ccccc1	.
O=C(NCCN1CCCCCC1)c1ccc2c(c1)ncn2C1CCCCC1	.
CS(=O)(=O)N1CCN=C1SCc1ccc(Cl)c(Cl)c1	56
Cc1cccc(C(=O)NCCCc2nc3ccccc3[nH]2)c1	.
CN(CC(O)Cn1c2ccccc2c2ccccc21)S(=O)(=O)c1ccc(Cl)cc1 (configuration not stated)	.
Cc1csc2c(N3CCN(C(=O)NC(C)(C)C)CC3)ncnc12	60
O=C(O)C(Cc1ccccc1)N1C(=O)/C(=C/c2ccccc2)SC1=S (configuration not stated)	.
CC(C)(C)c1cn2cccc(OCc3ccc(Cl)c(Cl)c3)c2n1	.
COc1ccc2sc(N(CCN(C)C)C(C)=O)nc2c1	.
COc1ccc(-c2cc(=Nc3ccc(C)cc3C)c3cc(O)ccc3o2)cc1	.
O=C(Nc1ccc(Cl)cc1)C1=Cc2ccccc2OC1	65
O=C(CCC1CC(=O)Nc2ccccc21)NCc1ccccc1 (configuration not stated)	.
COc1cccc(-n2cc(C(=O)NCCc3ccc(S(N)(=O)=O)cc3)c3ccccc3c2=O)c1	.
O=C(Nc1ncn[nH]1)c1ccccc1O	.
O=C1Nc2ccccc2O/C1=C\c1ccccc1	.
Cc1ccc2c(c1)-c1onc(C(=O)NCCCN3CCCCC3)c1CO2	.
CCc1ccc2c(c1)c1nc3ccccc3nc1n2CC	.
O=C1N[C@H](C(=O)O)C1Cc1ccccc1 (some centres not stated)	.
CC1(C)CC(=O)C(c2nc3ccc(C(=O)c4ccccc4)cc3[nH]2)=C(O)C1	.
COc1ccc(-[n+]2cc([O-])on2)cc1	.
SMILES	VACV E9 pol inh
CCOC(=O)c1c(C)n(Cc2ccccc2)c2ccc(O)cc12	.
O=C1C(c2sc(=S)n(-c3ccccc3)c2O)=Nc2ccccc21	.
CCOc1ccc2c(-c3ccccc3)cc(=O)oc2c1	.
OC(CN1CCNCC1)Cn1c2ccccc2c2cc(Br)ccc21 (configuration not stated)	56
CC(C)COC(=O)C1C2C=CC3(CN(Cc4cccs4)C(=O)C13)O2 (configuration not stated)	.
CN(CCC#N)C(=O)C1CCC(CNS(=O)(=O)c2ccccc2)CC1 (configuration not stated)	.
CCOC(=O)c1c2ccc(O)cc2n2ccccc12	75
CC1CC(C)CN(S(=O)(=O)N2CCCC(C(=O)NCCN3CCOCC3)C2)C1 (configuration not stated)	.
CCN(C(=O)CN1C(=O)c2ccccc2S1(=O)=O)c1cccc2ccccc12	.
CCOC(=O)c1c(CS(=O)(=O)Cc2ccc(Cl)cc2)oc2c(F)c(F)c(F)c(F)c12	.
COc1ccc(S(=O)(=O)N2CCN=C2SC)cc1	.
Cc1cc(Nc2ccccc2)n2cnnc2n1	.
Cc1csc2c(N3CC(C)OC(C)C3)ncnc12 (configuration not stated)	.
CCc1oc2ccccc2c1C(=O)c1ccc(OC(C)=O)cc1	.
CN1C(=O)/C(=C\c2ccccc2C(F)(F)F)SC1=S	.
CN(C(=O)c1ccc2c(=O)n3c(nc2c1)CCCCC3)C1CCCCC1	67
COc1ccc2cc3cc(C(=O)NCCC(C)C)sc3nc2c1	.
